# CCHF vOTU inh: blocks the CCHF virus ovarian tumor domain protease; AID 651958; inhibition, % at 11.5 µM; 0.55% of 370,000 active; CCHFV vOTU protease, Pep-AMC fluorescence
# RecA intein inh: Mtb RecA intein splicing inhibition; P9WHJ3; cell-free RecA intein splicing, fluorescence; inhibition, % (no concentration beside the values); 0.75% of 290,000 active; in the data active = inhibition above about 30%
# FBA Mtb inh: Mtb fructose-bisphosphate aldolase inhibition | P9WQA3 | purified M. tuberculosis FBA, fluorescence read-out | inhibition, % at 1 µM | 2.3% of 360,000 active | AID 588726; in the data active = inhibition above about 27%
# Target sequence (P9WQA3 whole entry, looked up): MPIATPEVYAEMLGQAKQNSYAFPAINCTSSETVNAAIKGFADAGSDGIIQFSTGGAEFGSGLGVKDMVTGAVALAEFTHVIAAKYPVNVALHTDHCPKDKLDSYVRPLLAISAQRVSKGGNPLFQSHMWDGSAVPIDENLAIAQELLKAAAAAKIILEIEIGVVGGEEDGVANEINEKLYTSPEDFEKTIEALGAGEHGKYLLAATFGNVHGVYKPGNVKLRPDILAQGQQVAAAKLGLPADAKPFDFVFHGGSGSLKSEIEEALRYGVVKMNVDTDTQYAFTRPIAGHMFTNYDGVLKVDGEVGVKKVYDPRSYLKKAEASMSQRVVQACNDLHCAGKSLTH
# GDH-TPI counter: inhibits GDH-TPI coupling enzymes, artifact for Mtb FBA screen; inhibition, % at 4.8 µM; 1.2% of 360,000 active; GDH-TPI coupled enzyme counterscreen, NADH absorbance
# Numbers stand for hits; – = inactive; · = no result given; + = active, no number. This is a sample that favours compounds with a hit; in the whole collection about 4.2% have one here. Rule as the data show it, unless noted: active = inhibition above about 30%; inactive = the rest.
SMILES,CCHF vOTU inh,RecA intein inh,FBA Mtb inh,GDH-TPI counter
Cc1ccc2nc(-c3ccco3)c(Nc3ccccc3)n2c1,–,–,192.3,–
Cc1nc2sc(C(=O)NCc3nccs3)c(N)c2c(C)c1Cl,–,·,·,·
COc1ccc(OC)c(/C=C2\Oc3cc(OCC(=O)N4CC(O)C[C@H]4C(=O)O)ccc3C2=O)c1 (some centres undefined),–,–,–,40
c1ccc(-n2nc3c(ccc4cnnc43)[nH]2)cc1,–,–,144,–
CCCCn1nc2cc(C(=O)NCc3ccc(C(F)(F)F)cc3C(F)(F)F)ccc2c1OCC,–,–,–,–
CCOC(=O)C1CCN(c2nc(N)c3c(N)nc(SCC(=O)O)cc3c2C#N)CC1,–,45.2,–,–
Cc1c(CC(=O)N2CCN(C(=O)C3COc4ccccc4O3)CC2)c(=O)oc2c(C)c(O)ccc12 (centres undefined),–,–,+,–
CCN(CC)c1ccc2c(c1)oc(=O)c1c(Cl)cc(=O)oc12,·,·,–,35
Clc1cccc(-c2ccc(/C=N/n3cnnc3)o2)c1Cl,–,–,–,34
Cn1c(=O)c2cc(NC(=O)NCCc3cccs3)ccc2n1Cc1ccccc1,–,·,140.7,–
COc1ccc(-c2nc(C#N)c(N3CCC(C(N)=O)CC3)o2)cc1,–,–,+,–
CCCC[N+](CC#CCO)(CC#Cc1ccccc1)CCCC,–,–,–,–
CC1(C)Cc2c(c(N3CCOCC3)nc3sc(C(N)=O)c(N)c23)CO1,–,–,–,32.5
CCCCCC(=O)N1C[C@H](O)[C@@H](n2cc(-c3ccc(F)cc3)nn2)C[C@@H]1c1ccc(Cl)cc1,–,·,–,–
COc1ccc(CCNc2oc(Cc3cccc4ccccc34)nc2C#N)cc1OC,–,–,–,–
CCCCNC(=O)CCc1c(C)nc2c(c(C)nn2-c2ccccc2)c1C,–,–,–,–
COc1ccc(-c2cc(NC(=O)Cc3c[nH]c4ccccc34)ccc2Nc2cccnc2)c(OC)c1,–,·,·,·
COc1ccc(/C=C/C(=O)N2CCN(c3ccccn3)CC2)cc1OC,–,–,–,38.6
N#CC1=CC2CN(Cc3ccccc3)C1C1C(=O)N(c3ccccc3)C(=O)C21 (centres undefined),–,·,–,–
CN1C(=O)[C@@H]2[C@H](C1=O)[C@@H]1C(=O)Nc3ccccc3C(=O)N1[C@@H]2c1cccc(Br)c1,–,–,–,–
CCOc1ccc(Cc2onc3c2C(=O)CCC3)cc1OCC,–,–,+,–
O=c1c2ccccc2n(Cc2ccccc2)n1[C@@H](Cc1ccccc1)Cn1cc(-c2ccc(-c3ccccc3)cc2)nn1,–,·,·,·
COC(=O)c1cnn2c1C(=O)N(Cc1cccs1)CC2,–,–,–,–
O=C(O)COc1ccc2c(c1)O/C(=C\c1cccs1)C2=O,–,·,–,42
O=C(NCCc1ccccc1)C1Cc2c(-c3ccccc3Oc3ccccc3)ccnc2O1 (centres undefined),–,·,–,–
SMILES,CCHF vOTU inh,RecA intein inh,FBA Mtb inh,GDH-TPI counter
Cc1cc(=O)oc2cc(OC(=O)CCCCCN3C(=O)c4ccccc4C3=O)ccc12,–,–,153,–
Cc1ccccc1-n1c(=O)c(C#N)cc2c(=O)n3ccccc3nc21,–,–,+,–
COc1ccccc1-c1c(C)oc2c(CN3CCN(CCO)CC3)c(O)ccc2c1=O,–,–,175.8,–
Cc1ccc(-n2nc(-c3ccc(N)cc3)cc2N)cc1,–,–,–,–
COc1ccc(C2CC(c3ccccc3)=NN2c2ccc(/C=N/NC(=O)c3ccncc3)cc2)cc1 (centres undefined),–,–,–,–
COc1ccccc1-c1c(C)oc2c(CN3CCN(C)CC3)c(O)ccc2c1=O,–,–,143.3,–
Cc1ccc2nc(-c3ccc(NC(=O)COC(=O)c4ccc(Br)o4)cc3)sc2c1,–,·,–,–
Cc1ccc2nccc(C(=O)N3CCCC(Nc4ccc(C)c(C)c4)C3)c2c1 (centres undefined),–,–,–,–
COc1ccc(Br)cc1C(=O)N/N=C/c1ccc([N+](=O)[O-])cc1,–,–,–,–
N=c1c(C(=O)NCc2ccc(F)cc2)cc2c(=O)n3ccccc3nc2n1CCCN1CCOCC1,–,·,113,–
Cc1cc(NC(=O)COC(=O)c2nccnc2N)n(-c2ccccc2)n1,–,–,128.9,–
O=C(O)c1ccc(N/N=C/c2cn(Cc3ccc(F)cc3)c3ccccc23)cc1,–,–,–,44.4
CCCc1cc(=O)oc2cc(C)cc(OCC(=O)Nc3ccccn3)c12,–,–,–,–
CC(=O)Oc1cc(OC(C)=O)c2c(C)cc(=O)oc2c1,–,–,+,–
CCc1cc2c(=O)n(-c3ccccc3)c(=S)[nH]c2s1,–,–,–,32.3
CC(C)c1cc(NCCOCCO)n2c(nc3ccccc32)c1C#N,–,–,+,–

# Compound activity from PubChem BioAssay.
